Source: PubChem BioAssay
Pf growth 48h – P. falciparum growth inhibition at 48 hours (one generation); P. falciparum luciferase growth in erythrocytes, 48 h; Potency, µM (doses to about 28.7 µM), without a hit: top-dose activity change, negative = inhibition, most hits filed as inhibitors; hit rate 5.9% among 310,000; AID 504832; note: % is set by controls: 0 for no effect and ±100 for the full control effect
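Firefly luciferase activity from engineered P. falciparum reports growth; inhibitors lower the luminescent signal. Cultures contained 2% hematocrit erythrocytes at 0.1% final parasitemia.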
AMA1-RON2 inh – AMA1-RON2 (P. falciparum) interaction inhibition | Potency, µM (series often up to 58.2 µM), without a hit: at the highest dose activity change, negative = inhibition, most hits filed as inhibitors | AlphaScreen AMA1-biotinylated RON2 peptide binding | hit rate 0.2% among 360,000;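 note: 0% = vehicle wells and -100% = peptide control; nearly all actives have a fitted effect of over 45% in size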
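AMA1 (3D7) with his tag at 25 nM final met compounds first, then biotinylated RON2 peptide at 25 nM; detection used donor plus acceptor beads, 10 µg/mL apiece, read by AlphaScreen after 30 min at room temperature.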
Sm TGR inh – blocks Schistosoma mansoni thioredoxin glutathione reductase; purified TGR, DTNB reduction, TNB absorbance 405 nm; Potency, µM (highest dose often 114 µM), inactives show top-dose activity change, negative = inhibition, hits mostly inhibitors; Q962Y6; hit rate 3% among 360,000; note: % is set by controls: 0 for no effect and ±100 for the full control effect; nearly all actives have a fitted effect of over 60% in size
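First, TGR (20 nM dispensed) and NADPH were mixed with compound. Second, a 15 min room-temperature incubation followed. Third, further NADPH and then DTNB were added to start the reaction. Finally, TNB absorbance was monitored kinetically.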
Pf growth 96h – inhibits malaria parasite growth, 96 h; P. falciparum luciferase reporter growth, 96 h; Potency, µM (series often up to 28.7 µM), for inactives: top-dose activity change, negative = inhibition, most hits filed as inhibitors; hit rate 6.9% among 320,000; note: % is set by controls: 0 for no effect and ±100 for the full control effect
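Two-generation exposure (96 h) targets delayed-death phenotype. Reporter parasites carrying integrated firefly luciferase, in red cells at 2% hematocrit and 0.05% parasitemia final, kept at 37 C, 5% CO2; luminescence loss indicates inhibition.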
NS1 inh – inhibitors of influenza NS1 protein function; AID 2326; Potency, µM (top dose mostly 46.1 µM), without a hit: top-dose activity, positive = more growth; hit rate 0.4% among 270,000; calls by dose curve; note: actives are rising curves; nearly all actives have a fitted effect of over 50% in size
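Read-out: OD600 growth recovery of NS1-expressing budding yeast. Cells grown overnight at 30C in -URA glucose medium, washed, resuspended and diluted 1:100 in 2% galactose assay medium, pH 6.0. Same strain lacking NS1 served as positive control.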
* hit, by the source's call; ? = inconclusive; . = no result given; [ ] = dose if it differs, or a comment. An excerpt weighted towards active compounds, which were near 11% of everything screened. Unless noted, calls come from the whole dose curve; as a rule, active = well fitted curve in the direction sought with a large enough effect; inconclusive = small, poorly fitted or top-dose-only effect, or another doubt; inactive = no such curve, though single readings can be large; an effect the other way counts as inactive or inconclusive. Potency is the fitted concentration of half-maximal effect.

SMILES	Pf growth 48h	AMA1-RON2 inh	Sm TGR inh	Pf growth 96h	NS1 inh
CCOc1cc(C(=O)NCc2ccc3c(c2)OCO3)cc(OCC)c1OCC	28.2%	35.6%	35.5µM*	-22.1%	-2.1%
Cc1ccccc1CN1C[C@@H]2C[C@@H](c3cn[nH]c3-c3ccccc3)N3CCC[C@@]23C1=O	1.65µM*	2.0%	1.2%	?	-2.8%
CCOc1ccccc1NC(=O)CN1Cc2ccccc2C1=O	.	.	2.6%	.	.
CCOC(=O)CSc1nc(-c2ccccn2)ncc1OC	0.0%	34.8%	5.2%	?	.
COc1cccc(-n2c(SCC(=O)NCCC3=CCCCC3)nc3n[nH]c(C)c3c2=N)c1	9.28µM*	55.5%	4.7%	?	0.0%
O=C1C(Cl)=C(N2CCCC2)C(=O)N1c1ccc(F)cc1	?	20.0%	50.1µM*	0.0%	13.8%
Cc1cc(C)cc(C(=O)NCc2ccc3c(c2)OCO3)c1	18.8%	4.3%	-20.3%	107.8%	-19.5%
C/C(=N\NC(=O)c1cc(-c2ccccc2C)nc2ccccc12)c1cccnc1	1.85µM*	27.5%	0.1%	?	22.3%
Cc1ccc2c(c1)c1c3n2CCN(CCC(=O)O)C3CCC1 (stereo unspecified)	28.1%	-15.3%	-3.7%	-25.8%	23.1%
COc1ccc(OCC(=O)Nc2ccc3c(c2)nc(CCN2CCOCC2)n3C)cc1	?	-26.1%	-0.3%	3.4%[5.75 µM]	-4.2%
C[N+](C)(C)CCCCCCC(=O)/C=N/O	-10.6%	2.1%	-9.4%	-8.4%	-1.1%
CCCCCCCCCCCCCC[n+]1ccc(C)cc1	0.849µM*	.	.	0.849µM*	.
Cc1noc(C)c1C(=O)Nc1ccccc1N1CCCC1	?	0.1%	0.9%	-9.6%	.
O=C(CCCl)N(Cc1nc2ccccc2c(=O)[nH]1)Cc1cccs1	-17.9%	-16.1%	0.0%	12.0%	1.2%
CCN1CCc2c(sc(NC(=O)c3ccc(S(=O)(=O)N4CCOCC4)cc3)c2C(=O)OC)C1	?	-11.1%	3.9%	.	-2.0%
CCS(=O)(=O)NCc1ccc2c(c1)cc(C)n2C	?	-10.6%	-13.2%	6.57µM*	11.3%
Clc1cccc(N/N=C(\Cc2nc3ccccc3[nH]2)c2ccccc2)c1	11.7µM*	44.2%	-8.3%	4.15µM*	8.7%
CCCSc1ccc([C@H]2N[C@@](CC(C)C)(C(=O)OC)[C@H]3C(=O)N(CC)C(=O)[C@@H]23)cc1	.	5.6%	.	.	.
O=C(CC1SC(=Nc2ccc(OC(F)F)cc2)N(CCC2=CCCCC2)C1=O)Nc1ccccc1F (stereo unspecified)	10.4µM*	-8.4%[2.32 µM]	-5.7%	2.62µM*	-11.7%
CCC(C)c1ccc(S(=O)(=O)N2CCN(C(=O)COc3ccc4c(C)cc(=O)oc4c3)CC2)cc1 (stereo unspecified)	.	3.3%	4.5%	?	-57.2%
O=C1C(=Cc2ccco2)C(=O)c2ccccc21	3.4%	2.1%	-33.0%	16.5µM*	9.2%
COc1ccc(Cn2c(-c3ccc(C)cc3)c[n+]3ccccc23)cc1	0.37µM*	1.0%	-6.4%	0.104µM*	-4.4%
O=C(c1ccccc1)N1CCN(c2ccc(Cl)cc2)CC1	?	2.6%	-2.6%	14.7µM*	-106.2%
C=CCc1cccc(CNc2ccc(Br)cc2)c1O	11.7µM*	6.8%	0.0%	?	3.8%
COc1ccc(N2C(N)=C(C#N)C(c3ccsc3)C3=C2CCCC3=O)c(OC)c1 (stereo unspecified)	?	86.3%	0.0%	3.7µM*	24.9%
CCOC(=O)/C(=C\c1cccnc1)C(=O)c1cc(C(C)=O)c(Nc2ccccc2)s1	?	1.7%	20µM*	.	-134.3%
CC(C)Cn1c(C(C)C)nc([N+](=O)[O-])c1S(=O)(=O)c1ccc(F)cc1	10.4µM*	-17.5%	1.78µM*	?	-18.1%
O=C(COC(=O)C(c1ccccc1)c1ccccc1)NCc1ccco1	-8.6%	0.0%	39.8µM*	-1.1%	.
